High-throughput results as filed in PubChem BioAssay.
In the library only some 2.2% were active in any assay of this set; here they are far more common.
BaF3 parental: counter-screen for JAK2V617F inhibitors: parental Ba/F3 viability inhibitors. AID 1486. CellTiter-Glo ATP luminescence. hit rate 1.1% among 220,000. inhibition, % at 5.6 µM;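 active = inhibition above a per-campaign cutoff, the mean inhibition of all tested compounds plus 3 SD, cut at about 27% in these data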
aSyn 5UTR inh: 5' untranslated region of α-synuclein, MLPCN primary screen; hit rate 0.82% among 300,000; alpha-synuclein 5'UTR reporter, inhibitor activity; inhibition, % (tested at 7.5 µM); in the data active = inhibition above about 60%;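 note: H4 neuroglioblastoma cells stably carrying SNCA 5'UTR luciferase fusion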
APP transl inh: APP translation inhibition; SH-SY5Y APP 5'UTR-luciferase reporter, luminescence; inhibition, % at 2 µM; hit rate 0.82% among 190,000; AID 1285;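 active = inhibition above a set limit, derived from the sample mean plus 3 SD, cut at about 45% in these data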
KLF5 inh: kruppel-like factor 5 inhibition; DLD-1 KLF5 promoter-luciferase reporter, luminescence; inhibition, % at 5 µM; hit rate 0.23% among 290,000; AID 1700;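 active = inhibition above a per-plate limit of that plate's mean compound inhibition plus 3 SD, cut at about 60% in these data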;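 note: higher means less KLF5 promoter-driven luciferase light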
IEC-6 cytotox: counter-screen for KLF5 inhibitors: cytotoxicity in IEC-6 cells. IEC-6 cytotoxicity, luminescence viability. inhibition, % at 5 µM. hit rate 0.78% among 290,000. AID 1825; in the data active = inhibition above about 22%
Ba/F3 V617F tox: lowers viability of Ba/F3 cells expressing EpoR and JAK2V617F. ATP luminescence. inhibition, % at 5.6 µM. hit rate 1.1% among 220,000. AID 1446;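 active = inhibition above the campaign mean plus 3 SD over all tested compounds, cut at about 24% in these data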;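 note: cytokine-independent growth of Ba/F3 cells driven by EpoR plus mutant JAK2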
BaF3 tox 2: reduces parental Ba/F3 viability, JAK2V617F counter-screen | shares compounds with Ba/F3 V617F tox | CellTiter-Glo luminescence; cells kept alive by added IL-3 | inhibition, % at 5.6 µM | hit rate 31% among 580;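 active = cell growth inhibition above the hit limit set in the earlier mutant JAK2 cell screen, cut at about 27% in these data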
JAK2V617F conf: Ba/F3 EpoR-JAK2V617F viability loss, confirmation. hit rate 66% among 580. inhibition, % at 5.6 µM. CellTiter-Glo luminescence. AID 1521. shares compounds with Ba/F3 V617F tox;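 active = mean inhibition above the hit cutoff derived in the earlier primary screen, cut at about 25% in these data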;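 note: higher means lower luminescence from reduced cell ATP and viability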
A number is an active result; 0 = inactive; - = not tested or not shown.

SMILES | BaF3 parental | aSyn 5UTR inh | APP transl inh | KLF5 inh | IEC-6 cytotox | Ba/F3 V617F tox | BaF3 tox 2 | JAK2V617F conf
O=C1N=C(N2CCOCC2)S/C1=C\c1ccc(OS(=O)(=O)c2ccccc2)cc1 | 0 | 0 | 0 | 0 | 0 | 44 | 0 | 0
O=S(=O)(c1cnc(Cl)c(Br)c1)N1CCc2ccccc21 | 0 | 0 | - | 0 | 0 | 28 | 0 | 58
Cc1cc(NC(=S)N(Cc2cccc(Br)c2)CC2CCC(C(=O)O)CC2)ccc1Cl (configuration not stated) | 0 | 0 | 0 | 0 | 0 | 29 | 27 | 38
COc1cccc(C(=O)O/N=C(\N)c2ccccn2)c1OC | - | 0 | - | 0 | 0 | - | - | -
COc1ccccc1NC(=O)C1C2CCCCC21 (configuration not stated) | 0 | 0 | 0 | 0 | 0 | 94 | 0 | 0
CCCCCC[N+](C)(C)CCSSCC[N+](C)(C)CCCCCC | 0 | 0 | - | 0 | 0 | 0 | - | -
CCOc1ccc(S(=O)(=O)c2c(C(=O)c3ccccc3)cnc3cc4c(cc23)OCCO4)cc1 | 0 | 0 | 0 | 0 | 0 | 0 | - | -
O=C(CNS(=O)(=O)c1ccc(Br)cc1)NCc1cccnc1 | - | 0 | - | 0 | 0 | - | - | -
COc1ccc(-c2csc(Nc3ncccc3C)n2)cc1OC | 0 | 0 | 0 | 0 | 0 | 0 | - | -
O=S(=O)(c1cc(Cl)ccc1Cl)N1CCc2ccccc21 | - | 0 | - | 0 | 0 | - | - | -
O=C(N/C(=C\c1cccc([N+](=O)[O-])c1)C(=O)N1CCOCC1)c1ccco1 | - | 0 | - | 0 | 0 | - | - | -
COC(=O)c1cn(C(=O)c2ccc(C)cc2)c2ccccc12 | 0 | 0 | 0 | 0 | 0 | 0 | - | -
Cc1oc2c(O)c(O)ccc2c(=O)c1-c1cnn(-c2ccccc2)c1 | 0 | 0 | 0 | 0 | 0 | 45 | 0 | 99
NC(=S)NN=C(Cc1ccccc1)Cc1ccccc1 | 0 | 0 | 0 | 0 | 0 | 45 | 50 | 60
Cc1ccc(C(=O)Nc2cccc(C(F)(F)F)c2)cc1Nc1cnccn1 | - | 0 | - | - | - | - | - | -
Cc1ccc(NC(=O)CSc2nnc(C3CC3)n2N)cc1S(=O)(=O)N1CCOCC1 | 0 | 0 | 0 | 0 | 0 | 0 | - | -
CCn1c2ccccc2c2cc(NC(=O)COc3ccc(OC)cc3)ccc21 | 0 | 0 | 0 | 0 | 0 | 0 | - | -
CCOc1ccc(NC(C)=O)cc1 | - | 0 | - | 0 | 0 | - | - | -
COc1ccc([N+](=O)[O-])c(S(=O)(=O)c2ccc(Cl)cc2)n1 | 0 | 0 | - | 0 | 0 | 43 | 0 | 70
COC(=O)Cc1ccc(NC(=S)N2CCN(c3cc(Cl)ccc3C)CC2)cc1 | 0 | 0 | 0 | 0 | 0 | 0 | - | -
COCCNC(=O)CCc1nnc2ccc(N3CCC(C)CC3)nn12 | - | 0 | - | 0 | 0 | - | - | -
Cc1nc([N+](=O)[O-])c(Br)n1Cc1ccccc1 | 0 | 0 | - | 0 | 0 | 36 | 0 | 46
C/C(=N\Nc1ccc(F)cc1F)c1ccc(Br)s1 | 0 | 0 | 0 | 0 | 0 | 0 | - | -
CCOC(=O)N1CCN(C(=O)C2CCCN(S(=O)(=O)c3ccc(C)cc3)C2)CC1 (configuration not stated) | 0 | 0 | 0 | 0 | 0 | 0 | - | -
CCCn1c(SCC(=O)NC2CCCC(C)C2C)n[nH]c1=O (configuration not stated) | 0 | 0 | 0 | 0 | 0 | 0 | - | -
SMILES | BaF3 parental | aSyn 5UTR inh | APP transl inh | KLF5 inh | IEC-6 cytotox | Ba/F3 V617F tox | BaF3 tox 2 | JAK2V617F conf
CCOc1ccc(NC(=S)NNC(=O)CC(C)O)cc1 (configuration not stated) | 0 | 0 | 0 | 0 | 0 | 26 | 0 | 0
C/C(=C\C(=O)O)CC(=O)O | 0 | 0 | 0 | 0 | 0 | 53 | 0 | 0
COc1ccc(CCNC(=O)C(NS(=O)(=O)c2ccc3c(c2)CCN3C(C)=O)C(C)C)cc1OC (configuration not stated) | 0 | 0 | 0 | 0 | 0 | 65 | 0 | 0
CCOC(=O)C1(Cc2ccccc2C(F)(F)F)CCN(C2CCN(C(C)C)CC2)CC1 | 0 | - | 0 | 0 | 0 | 73 | 0 | 42
CN(C)c1ccc(NC(=O)CSc2nnc(C3CCCCC3)n2N)cc1 | - | 0 | - | 0 | 0 | - | - | -
Cc1cc(NC(=O)CSc2nnc(-c3ccc([N+](=O)[O-])cc3)o2)no1 | - | 0 | - | 0 | 0 | - | - | -
COc1cc2c(cc1OC)-c1cc(N3CCCc4ccccc43)nc(=O)n1CC2 | 0 | 0 | 0 | 0 | 0 | 30 | 0 | 61
O=c1cc(CN2CCN(c3ccccc3F)CC2)c2cc(O)c(-c3ccccc3)cc2o1 | 0 | 0 | 0 | 0 | 0 | 0 | - | -
CCN(Cc1ccc(OC)c(F)c1)C(=O)CCl | 0 | 0 | 0 | 0 | 0 | 39 | 0 | 96
CN(C(=O)c1nn(C)c2c1CSc1ccccc1-2)c1ccc(F)cc1 | - | 0 | - | 0 | 0 | - | - | -
CC(=O)/C(=N\Nc1ccccc1)Sc1cccc2cccnc12 | 0 | 0 | 0 | 0 | 0 | 0 | - | -
CCOc1ccc(NC(=O)CSC(N)=O)cc1 | 0 | 0 | 0 | 0 | 0 | 74 | 0 | 0
O=C(C/C=N/OCc1ccc(Cl)cc1)c1cnc(-c2ccccc2)s1 | 0 | 0 | 0 | 0 | 0 | 0 | - | -
COc1ccc(CNC(=O)C(c2ccco2)N(C(=O)CNS(=O)(=O)c2ccccc2)c2ccccc2C)cc1 (configuration not stated) | 0 | 0 | 0 | 0 | 0 | 0 | - | -
OCCSc1nnc(Nc2ccccc2)s1 | 0 | 0 | 0 | 0 | 0 | 65 | 0 | 0
Cc1nc(NCc2ccco2)c2c(C)c(C)sc2n1 | 0 | 0 | 0 | 0 | 0 | 27 | 34 | 84
COc1ccccc1N1CCc2c(C)nc3c(OC)cccc3c21 | 0 | 0 | - | 0 | 0 | 45 | 0 | 50
COc1ccc(Cc2nnn(CC(=O)O)n2)cc1 | 0 | 0 | 0 | 0 | 0 | 0 | - | -
N/C(=N\OC(=O)c1cccc(Br)c1)c1ccc(Br)cc1 | 0 | 0 | 0 | 0 | 0 | 35 | 0 | 0
CCCC1O[C@@H]2CC3C4CCC5=CC(=O)C=C[C@]5(C)C4C(OC(C)=O)C[C@]3(C)[C@]2(C(=O)COC(C)=O)O1 (some centres not stated) | 0 | 0 | 0 | 0 | 0 | 25 | 0 | 28
N#CC1=C(N)Oc2cc3ccccc3cc2C1c1cccs1 (configuration not stated) | 0 | 0 | 0 | 0 | 0 | 0 | - | -
CCn1cc(CN2CCN(Cc3ccccc3)C(CCO)C2)c2ccccc21 (configuration not stated) | - | 0 | - | 0 | 0 | - | - | -
CCc1ccc(Nc2ccc(S(=O)(=O)N3CCOCC3)cc2[N+](=O)[O-])cc1 | 0 | 0 | 0 | 0 | 0 | 82 | 0 | 0
Cc1ccc(OCCn2cnc3c(N)ncnc32)cc1 | 0 | 0 | 0 | 0 | 0 | 93 | 82 | 28
COC(=O)CCN(C(=O)C1C2CC3CC(C2)CC1C3)c1ccccn1 (configuration not stated) | 0 | 0 | 0 | 0 | 0 | 49 | 0 | 0
Oc1ccc(/C=C/c2ccnc3ccccc23)cc1 | 0 | 0 | 0 | 0 | 0 | 47 | 0 | 42
O=S(=O)(c1cnc(Cl)c(Cl)c1)N1CCc2ccccc21 | 0 | 0 | - | 0 | 0 | 25 | 0 | 59
CCOc1cc(S(=O)(=O)n2ccc(C)n2)ccc1Br | 0 | 0 | 0 | 0 | 0 | 30 | 0 | 0
